The panel holds about 83,000 compounds, 20% with a hit somewhere; the sample as a whole holds those more often.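 Growth was measured after 48 h exposure to one concentration of compound in 96-well plates. Values under 10 count as active.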 Unmarked numbers belong to inactive results. Calls of active or inactive are those of the source.
How the values were obtained:
Experiment in all cases: NCI-60 one-dose screen, 48 h (100 = growth as untreated, 0 = no growth, -100 = all killed)
Conditions in all cases: 10 µM unless noted
SR leukemia = tested on: SR leukemia
RPMI-8226 leukemia = tested on: RPMI-8226 leukemia
OVCAR-5 ovarian = tested on: OVCAR-5 ovarian
OVCAR-4 ovarian = tested on: OVCAR-4 ovarian
SK-OV-3 ovarian = tested on: SK-OV-3 ovarian
IGROV1 ovarian = tested on: IGROV1 ovarian
OVCAR-3 ovarian = tested on: OVCAR-3 ovarian
HS 578T breast = tested on: HS 578T breast
NCI/ADR-RES ovarian = tested on: NCI/ADR-RES ovarian
T-47D breast = tested on: T-47D breast
BT-549 breast = tested on: BT-549 breast
MDA-MB-435 melanoma = tested on: MDA-MB-435 melanoma
SW-620 colon = tested on: SW-620 colon
MCF7 breast = tested on: MCF7 breast
HCT-116 colon = tested on: HCT-116 colon
HCC-2998 colon = tested on: HCC-2998 colon
KM12 colon = tested on: KM12 colon

| Structure (SMILES) | growth (SR leukemia) | growth (RPMI-8226 leukemia) | growth (OVCAR-5 ovarian) | growth (OVCAR-4 ovarian) | growth (SK-OV-3 ovarian) | growth (IGROV1 ovarian) | growth (OVCAR-3 ovarian) | growth (HS 578T breast) | growth (NCI/ADR-RES ovarian) | growth (T-47D breast) | growth (BT-549 breast) | growth (MDA-MB-435 melanoma) | growth (SW-620 colon) | growth (MCF7 breast) | growth (HCT-116 colon) | growth (HCC-2998 colon) | growth (KM12 colon) |
| --- | --- | --- | --- | --- | --- | --- | --- | --- | --- | --- | --- | --- | --- | --- | --- | --- | --- |
| Cc1ccc(C(=O)N/N=C/c2cccc([N+](=O)[O-])c2)cn1 | 108% | 93% | 108% | 111% | 102% | 108% | 118% | 93.1% | 104% | 93.1% | 122% | 100% | 103% | 101% | 105% | 107% | 107% |
| C=C1C(=O)O[C@H]2[C@H]1CC/C(COC(=O)CSCC(=O)OC/C1=C/CC[C@@]3(C)O[C@H]3[C@H]3OC(=O)C(=C)[C@@H]3CC1)=C\CC[C@@]1(C)O[C@@H]21 | 0.996% (active) | -2.24% (active) | 87.3% | 46.6% | 97.5% | 7.28% (active) | 3.24% (active) | 59.7% | 86.2% | 12.3% | -1.44% (active) | 26.8% | -29% (active) | 23.4% | -46.6% (active) | 94.5% | 69.4% |
| c1ccc(Cc2nn3cc(-c4ccccc4)nc3s2)cc1 | 82.1% | 98.3% | 109% | 106% | 112% | 106% | 105% | 115% | 102% | 87.6% | – | 114% | 109% | 87.2% | 78.9% | 103% | 96.5% |
| CC(=O)CC[C@H]1C(=O)N[C@@H](C(C)C)C(=O)N[C@@H](Cc2cc(O)cc(F)c2)C(=O)N2CCC[C@H](N2)C(=O)O[C@H](/C(C)=C/C=C/C(=O)OC(C)(C)C)C/C=C/C=C/[C@H](O)[C@H](C)[C@H]1O | 16.7% | 37.1% | 88.6% | 56.6% | 48.8% | 43.8% | 54.2% | 55.9% | 77.7% | 55% | – | 43% | 25.4% | 48.2% | 26.6% | 51.8% | 34.1% |
| CC(C)n1cnc2c(Nc3cccc(Cl)c3)nc(N[C@H]3CCCC[C@@H]3N)nc21 | 13.9% | 19.8% | 50.4% | 55.4% | 80.6% | 29.4% | – | 66.7% | 61.4% | 64.8% | 63% | 47.5% | 55.5% | 40.9% | 28.1% | 23.4% | – |
| COc1cc(C(=O)c2cnc(-c3cccc4[nH]ccc34)[nH]2)cc(OC)c1OC | 13.9% | 15.8% | 50.1% | 38.9% | 35.6% | 26.6% | -18.1% (active) | 30.9% | 11.2% | 70.6% | 40.2% | -34.8% (active) | 19.7% | 22.4% | -8.06% (active) | 20.9% | 4.18% (active) |
| COc1cc(/C=N/NC(=O)c2ccc(C)nc2)cc(OC)c1OC | 103% | 121% | 103% | 96.4% | 112% | 107% | 119% | 88.6% | 102% | 104% | 105% | 109% | 95.6% | 103% | 110% | 106% | 97.8% |
| O=C1NC(=O)C(c2ccccc2)(c2ccccc2)N1Cc1cn(-c2c3ccccc3nc3ccccc23)nn1 | 31.4% | 72.4% | 103% | 81.1% | 83.5% | 83.3% | 87% | 83% | 87% | 63.6% | 81.5% | 94.4% | 85.6% | 73.9% | 68.1% | 104% | 91.2% |
| Cc1nc2nc(SCC(=O)O)[nH]c2c(=O)[nH]1 | 115% | 96.9% | 104% | 131% | 103% | 101% | 115% | 99% | 105% | 96.7% | – | 107% | 98.5% | 93.2% | 104% | 101% | 105% |
| Nc1ccc(Sc2ccc([N+](=O)[O-])c3nonc23)cc1 | 7.97% (active) | 79.9% | 108% | 97.8% | 96.8% | 97% | 78% | 102% | 98.8% | 54.5% | 88.8% | 99.2% | 46% | 73.2% | 66.3% | 108% | 96.2% |
| CCCCNC(=O)Oc1ccc(/C(=C(\C)c2ccc(Cl)cc2)c2ccc(OCCN3CCCCC3)cc2)cc1 | 7.74% (active) | 73.4% | 71.8% | 73.5% | – | 83.5% | 80% | 85% | 85.2% | 47% | 86.5% | 74.2% | 83.6% | 32.3% | 53.6% | 87.8% | 67.1% |
| CCN(CC)c1ccc(C2=NN(C(C)=O)C(c3cc(OC)c(OC)c(OC)c3)C2)cc1 (configuration not stated) | -23.6% (active) | 2.54% (active) | 39% | 46.9% | 31.5% | -45.1% (active) | -64.8% (active) | -12.2% (active) | -23.9% (active) | 47.2% | -36.3% (active) | -53% (active) | 22.3% | 27% | 6.95% (active) | -6.47% (active) | -17% (active) |
| CCCCOc1ccc(/C=N/NC(N)=S)cc1 | 84.7% | 49.1% | – | 41.3% | 92.1% | 52.3% | – | 89.8% | 85.5% | 23.8% | 73.6% | 85.5% | 73.3% | 61.7% | 67.8% | 79.7% | 69.2% |
| [O-][n+]1c2ccccc2[n+]([O-])c2c3ccccc3[nH]c21 | 95.6% | 57.9% | 21% | 34.4% | 42.8% | 13.8% | -20.6% (active) | 96.3% | 65.4% | 2.23% (active) | 81.3% | 110% | 45.4% | 19.4% | 10.3% | 69.2% | 90.1% |
| O=C1c2ccccc2NC(n2sc3ccccc3c2=O)N1c1ccccc1 (configuration not stated) | 87.4% | 101% | 110% | 98.5% | – | 96.5% | 101% | 106% | 95% | 96.4% | 104% | 111% | 104% | 94.3% | 95.7% | 103% | 92.9% |
| O=c1ccn(Cc2cn(-c3c4ccccc4nc4ccccc34)nn2)c(=O)[nH]1 | 38.8% | 87.3% | 114% | 109% | 90.9% | 80.9% | 110% | 94.6% | 108% | 38% | 100% | 99.4% | 93% | 36.4% | 92.4% | 90.5% | 104% |
| COc1ccn2c(C(C)=O)cc(C(=O)c3ccc4c(c3)Sc3ccccc3N4)c2c1 | 5.07% (active) | 11.1% | 36.9% | 50.2% | 18.8% | 34.9% | -47.8% (active) | 41.9% | 12.7% | 57.4% | 55.6% | -32.9% (active) | 23.4% | 20.9% | 1.38% (active) | 21.2% | 7.27% (active) |
| CCc1ccc(Oc2c(-c3ccc(OCCc4cccc(C(F)(F)F)c4)cc3O)n[nH]c2C(F)(F)F)cc1 | 47.3% | 3.94% (active) | 84.3% | 22% | 64.9% | 32.8% | 0.567% (active) | 51.1% | 42% | 6.59% (active) | 86.5% | 27.1% | 14.7% | 27.8% | 0% (active) | 89.4% | 46.4% |

From PubChem BioAssay (NCI)
